KB-V1 cytotox – kills drug-selected multidrug resistant KB-V1 cells | KB-V1 MDR cells viability, CellTiter-Glo, 72 h | Potency, µM (titrated, usually from 46.1 µM), most hits filed as cytotoxic | actives 3.4% (n = 400,000) | AID 1347076; note: % is set by controls: 0 for no effect and ±100 for the full control effect; nearly all actives have a fitted effect of over 60% in size
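Cytotoxicity toward P-gp-expressing KB-V1 cells was determined as loss of CellTiter-Glo luminescence after 72 h at 37 degrees C. Compounds were tested in quantitative HTS format across a concentration range, with curves fitted to normalized data.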
SW480 rerep – inducers of DNA re-replication in SW480 colon cancer cells | SW480 DNA re-replication, Hoechst DNA content imaging, 48 h | Potency, µM (series often up to 46.1 µM), for the others: at the top dose re-replication activation, actives largely listed as activators | actives 1.8% (n = 340,000); note: % of control where 0% means no effect; nearly all actives have a fitted effect of over 55% in size
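Readout is total intensity of Hoechst-stained nuclei, excited at 405 nm and collected at 500-530 nm. Compound treatment lasted 48 hr at 37 C in 5% CO2 before staining.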
MCF10A rereplic – inducers of DNA re-replication in MCF 10A breast cells; actives 2.9% (n = 350,000); MCF 10A DNA re-replication, Hoechst nuclear intensity, 48 h; AID 624296; Potency, µM (series often up to 46.1 µM), inactives show top-dose activity, positive = re-replication, usual class: activators; note: % of control where 0% means no effect; nearly all actives have a fitted effect of over 50% in size
KB-3-1 tox – KB-3-1 parental cell cytotoxicity; Potency, µM (highest dose often 46.1 µM), usual class: cytotoxic; actives 1.4% (n = 400,000); KB-3-1 viability, CellTiter-Glo ATP luminescence, 72 h; note: % is set by controls: 0 for no effect and ±100 for the full control effect; nearly all actives have a fitted effect of over 60% in size
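KB-3-1 cells, DMEM (no phenol red) + 10% FBS; compound by pin transfer, 72 h, 37 °C. Readout: CellTiter-Glo luminescence after 10 min. Data normalized, curve-fitted.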
ELG1 repair inh – blocks ELG1-dependent DNA repair in HEK293T cells; HEK293T ELG1-luciferase reporter, luminescence, 16 h; DNA damage induced by 5-fluorouridine; Potency, µM (doses to about 46.1 µM), without a hit: at the top dose activity change, negative = inhibition, usual class: inhibitors; actives 2.3% (n = 330,000); note: % is set by controls: 0 for no effect and ±100 for the full control effect; nearly all actives have a fitted effect of over 55% in size
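Quantitative HTS, concentration-response format. 2,000 cells/well co-treated with 5-fluorouridine and compound, 16 hr in 5% CO2 at 37 °C; ONE-Glo luminescence read after 30 min.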
Active calls of the source: *; [ ] = dose if it differs, or a comment. In the library only some 8.1% were active in any assay of this set; here they are far more common. Calls come from the whole dose curve; as a rule, active = well fitted curve in the direction sought with a large enough effect; inconclusive = small, poorly fitted or top-dose-only effect, or another doubt; inactive = no such curve, though single readings can be large; an effect the other way counts as inactive or inconclusive. Potency is the fitted concentration of half-maximal effect.

Screening CCCCCCCNC(=O)c1ccc(N2CCC3(CC2)OCCO3)c([N+](=O)[O-])c1 returned KB-V1 cytotox 9.2µM*, SW480 rerep -61%, MCF10A rereplic 25%, KB-3-1 tox inactive and ELG1 repair inh 18µM*.
`O=C1C=CC(=O)N1c1cccc(-c2ccccc2)c1` gave KB-V1 cytotox inactive, SW480 rerep inconclusive, MCF10A rereplic 21µM*, KB-3-1 tox inactive and ELG1 repair inh 10%.
Screening COc1ccc(OC)c(CN2CCN(c3ccc(S(=O)(=O)N4CCCC4)cn3)CC2)c1 returned KB-V1 cytotox inactive, SW480 rerep 10%, MCF10A rereplic inconclusive, KB-3-1 tox inactive and ELG1 repair inh inconclusive.
COc1ccc(/C=N/NC(=O)c2ccc(COCC(F)(F)C(F)F)cc2)cc1 was read as KB-V1 cytotox inconclusive, SW480 rerep -19%, MCF10A rereplic -28%, KB-3-1 tox inactive and ELG1 repair inh -1%.
For Cc1ccc(NC(=O)CN2C(=O)NC3(CCC(C)CC3)C2=O)c(Cl)c1 (stereo not drawn) the results were KB-V1 cytotox 18µM*, SW480 rerep -3%, MCF10A rereplic 19%, KB-3-1 tox inactive and ELG1 repair inh -5%.
`Cc1ncsc1C(=O)Nc1nc2c(s1)CCCC2` gave KB-V1 cytotox 13µM*, SW480 rerep inconclusive, MCF10A rereplic 5%, KB-3-1 tox 16µM* and ELG1 repair inh inconclusive.
`O=C(CSc1nc2c(c(=O)n1-c1ccccc1)SCC2)N1CCN(c2ccccc2)CC1` gave KB-V1 cytotox inactive, SW480 rerep -11%, MCF10A rereplic 2%, KB-3-1 tox inactive and ELG1 repair inh 23µM*.
Cc1cn(C)c(CC(=O)NCc2ccc(F)cc2)c1C(=O)O was read as KB-V1 cytotox inconclusive and KB-3-1 tox inactive.
`Cc1ccc(OCC(=O)NC(=S)Nc2cccc(NC(=O)c3ccccc3)c2)cc1` gave KB-V1 cytotox inactive, SW480 rerep 2%, MCF10A rereplic 15µM*, KB-3-1 tox inactive and ELG1 repair inh 15%.
For CCc1ccc(OCc2ccccc2C(=O)Nc2ccc3nc(C)cc(N)c3c2)cc1 the results were KB-V1 cytotox inconclusive and KB-3-1 tox 16µM*.
`O=C(c1cccs1)N1CCCC1` gave KB-V1 cytotox inactive, SW480 rerep -1%[9.22 µM], MCF10A rereplic 1%, KB-3-1 tox inactive and ELG1 repair inh 1%.
`CC(NC(=O)C1CCN(Cc2ccc(Oc3ccccc3)cc2)CC1)c1cccc2ccccc12` (stereo not drawn) gave KB-V1 cytotox inactive and KB-3-1 tox inactive.
`CN(CC(=O)Nc1c(Cl)cccc1Cl)C(=O)Cc1ccc2c(c1)CCC2` gave KB-V1 cytotox inconclusive, SW480 rerep -6%, MCF10A rereplic 8%, KB-3-1 tox inactive and ELG1 repair inh -3%.
C[n+]1ccc(C(c2c[nH]c3ccccc23)c2cc[n+](C)c3ccccc23)c2ccccc21 was read as KB-V1 cytotox inactive and KB-3-1 tox 1.5µM*.
Cn1cc(C(=O)NCC2COc3ccccc3O2)c(=O)c2cc(S(=O)(=O)N3CCCCC3)ccc21 (stereo not drawn) was read as KB-V1 cytotox inactive, SW480 rerep -2%, MCF10A rereplic -5%, KB-3-1 tox inactive and ELG1 repair inh 18µM*.
COc1ccc(NC(=O)C[C@H]2C(=O)N(c3ccccc3)C[C@@H]2Cc2ccccc2)cc1 was read as KB-V1 cytotox 15µM* and KB-3-1 tox inactive.
For Cc1occc1-c1nnc(SCC(=O)Nc2ccc(F)cc2)n1Cc1ccccc1 the results were KB-V1 cytotox 8.2µM*, SW480 rerep 26%, MCF10A rereplic inconclusive, KB-3-1 tox inconclusive and ELG1 repair inh inconclusive.
`Cc1ccc(NC(=O)c2c(C(=O)Nc3ccccc3)sc3nc(C)cc(=O)n23)cc1` gave KB-V1 cytotox inactive, SW480 rerep -8%, MCF10A rereplic -3%, KB-3-1 tox inactive and ELG1 repair inh -13%.
For CC(C)COC(=O)N1CCCC1C(=O)O (stereo not drawn) the results were KB-V1 cytotox inactive, SW480 rerep 0.73µM*, MCF10A rereplic 6.5µM*, KB-3-1 tox inactive and ELG1 repair inh inconclusive.
`CC1(C)c2ssc(=S)c2-c2ccccc2N1C(=O)CSC1=NCCS1` gave KB-V1 cytotox 16µM*, SW480 rerep 4%, MCF10A rereplic 23%, KB-3-1 tox inactive and ELG1 repair inh -4%.
Screening COc1ccc(NC(=O)c2cc(C3CCCCN3C(=O)c3ccc(NC(C)=O)cc3)on2)c(C)c1 (stereo not drawn) returned KB-V1 cytotox inactive and KB-3-1 tox inactive.
For C[C@H](NC(=O)/C=C/[C@H]1O[C@@H](n2ccc(=O)[nH]c2=O)[C@H](O)[C@@H]1O)C(=O)O the results were KB-V1 cytotox inactive and KB-3-1 tox inactive.
`Cc1cccc(C(=O)Nc2ccc(C(=O)/C=C/c3cccnc3)cc2)c1` gave KB-V1 cytotox inconclusive, SW480 rerep 21µM*, MCF10A rereplic inconclusive, KB-3-1 tox inactive and ELG1 repair inh inconclusive.
`COc1ccc(Nc2nc3c(C)cccc3cc2C#N)c(OC)c1` gave KB-V1 cytotox inactive, SW480 rerep 19%, MCF10A rereplic 3%, KB-3-1 tox inactive and ELG1 repair inh 15%.
For COc1ccccc1N1CCN(C(=O)c2ccc3[nH]c4c(c3c2)CC(C)CC4)CC1 (stereo not drawn) the results were KB-V1 cytotox 21µM*, SW480 rerep 11%, MCF10A rereplic inconclusive, KB-3-1 tox inactive and ELG1 repair inh inconclusive.
For C[C@H]1C(=O)N(C)CCN1C(=O)c1ccc(OC2CCN(CCc3ccccc3)CC2)cc1 the results were KB-V1 cytotox inactive and KB-3-1 tox inactive.
`COc1ccc2c(c1)O[C@@H](c1cccc(C(F)(F)F)c1)[C@H](O)C2=O` gave SW480 rerep 21µM*, MCF10A rereplic 7% and ELG1 repair inh 9%.
Cc1ccccc1NC(=O)c1cc[n+]([O-])cc1 was read as KB-V1 cytotox inactive, SW480 rerep -9%, MCF10A rereplic -4%, KB-3-1 tox inactive and ELG1 repair inh 6%.
Screening Cc1ccc(-c2nn(CC(=O)NC3CCCCC3)c3c2cnc2ccc(F)cc23)cc1C returned KB-V1 cytotox inactive and KB-3-1 tox inactive.
For CC(C(=O)OCC(=O)Nc1ccc(S(N)(=O)=O)cc1)N1C(=O)c2ccccc2C1=O (stereo not drawn) the results were KB-V1 cytotox inactive, SW480 rerep -4%, MCF10A rereplic 1%, KB-3-1 tox inactive and ELG1 repair inh 4%.
N#C/C(=C/c1ccc(-c2ccccc2[N+](=O)[O-])o1)C(N)=O was read as KB-V1 cytotox inactive, SW480 rerep 6%, MCF10A rereplic 6%, KB-3-1 tox inactive and ELG1 repair inh 2%.
`CCn1cc([N+](=O)[O-])c(C(=O)Nc2ccn(Cc3ccccc3)n2)n1` gave KB-V1 cytotox inactive, SW480 rerep -6%, MCF10A rereplic -4%, KB-3-1 tox inactive and ELG1 repair inh -8%.
For CCOC(=O)/C=c1/s/c(=C\c2c(OC)ccc3ccccc23)c(=O)n1CC(=O)NCC1CCCO1 (stereo not drawn) the results were KB-V1 cytotox 4.6µM*, SW480 rerep 15µM*, MCF10A rereplic inconclusive and KB-3-1 tox inconclusive.
`O=C(Nc1nnc(SCc2ccc(F)cc2)s1)c1cccnc1Cl` gave KB-V1 cytotox inactive, SW480 rerep -45%, MCF10A rereplic 1%, KB-3-1 tox inactive and ELG1 repair inh -1%.
